Laboratory results reported in PubChem BioAssay AID1159580 (chemical genetic matrix, 2015).
Out of some 5,500 compounds screened, about 2,000 (36%) were called active. Inconclusive results (about 18%) are left out. No stated cut-off is given here; in the data, active means normalized growth mostly below about 0.91 (no sharp cut-off); inconclusive means no clear call, values can overlap the other calls; inactive means mostly above about 0.92. This is one part of the list.

Experiment: chemical genetic growth profiling, strain panel (AID 1159580);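 further: tested at 20 µM; growth read once vehicle control cultures reached saturation at 30 °C; 1 = growth at the plate median or of vehicle wells; lower values mean less growth of the strain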
Conditions: growth OD

Measured: normalized growth

OC[C@@H]1CCCN2CCCC[C@H]12
inactive: S. cerevisiae deletion strains, locus YJR066W, strain TOR1, hits give low values 0.967 | S. cerevisiae deletion strains, locus YJR075W, strain HOC1, hits give low values 1.02 | S. cerevisiae deletion strains, locus YKL009W, strain mrt4, hits give low values 1.02 | S. cerevisiae deletion strains, locus YKL068W, hits give low values 1.01 | S. cerevisiae deletion strains, locus YKL085W, strain MDH1 (second series), hits give low values 1 | S. cerevisiae deletion strains, locus YKL085W, strain MDH1, hits give low values 1 | S. cerevisiae deletion strains, locus YKL160W, strain elf1, hits give low values 1.02 | S. cerevisiae deletion strains, locus YKR001C, strain vps1, hits give low values 1.01 | S. cerevisiae deletion strains, locus YKR026C, strain gcn3, hits give low values 1.06 | S. cerevisiae deletion strains, locus YKR091W, strain srl3, hits give low values 1.02 | S. cerevisiae deletion strains, locus YLL001W, strain dnm1, hits give low values 0.995 | S. cerevisiae deletion strains, locus YLL026W, hits give low values 1.03 | S. cerevisiae deletion strains, locus YLL041C, strain sdh2, hits give low values 1.01 | S. cerevisiae deletion strains, locus YLR027C, strain aat2, hits give low values 1.02 | S. cerevisiae deletion strains, locus YLR039C, strain RIC1, hits give low values 1.02 | S. cerevisiae deletion strains, locus YLR058C, strain SHM2, hits give low values 1.01 | S. cerevisiae deletion strains, locus YLR102C, strain apc9, hits give low values 1.01 | S. cerevisiae deletion strains, locus YLR113W, strain HOG1, hits give low values 1.01 | S. cerevisiae deletion strains, locus YLR221C, strain rsa3, hits give low values 1.02 | S. cerevisiae deletion strains, locus YLR258W, strain gsy2, hits give low values 1.04 | S. cerevisiae deletion strains, locus YLR262C, strain YPT6 (second series), hits give low values 1.04 | S. cerevisiae deletion strains, locus YLR262C, strain YPT6, hits give low values 1.06 | S. cerevisiae deletion strains, locus YLR268W, strain sec22, hits give low values 1.03 | S. cerevisiae deletion strains, locus YLR320W, strain mms22, hits give low values 0.99 | S. cerevisiae deletion strains, locus YLR330W, strain CHS5, hits give low values 0.98 | S. cerevisiae deletion strains, locus YLR342W, strain FKS1 (second series), hits give low values 0.977 | S. cerevisiae deletion strains, locus YLR342W, strain FKS1, hits give low values 1.03 | S. cerevisiae deletion strains, locus YLR357W, strain rsc2, hits give low values 1.02 | S. cerevisiae deletion strains, locus YLR370C, strain arc18, hits give low values 1.03 | S. cerevisiae deletion strains, locus YLR371W, strain rom2, hits give low values 1.01 | S. cerevisiae deletion strains, locus YLR384C, strain iki3, hits give low values 1.03 | S. cerevisiae deletion strains, locus YLR418C, strain cdc73, hits give low values 1.03 | S. cerevisiae deletion strains, locus YML016C, strain PPZ1, hits give low values 1 | S. cerevisiae deletion strains, locus YML032C, strain rad52, hits give low values 0.995 | S. cerevisiae deletion strains, locus YML120C, strain ndi1, hits give low values 1.03 | S. cerevisiae deletion strains, locus YML124C, strain tub3, hits give low values 1 | S. cerevisiae deletion strains, locus YMR058W, strain fet3, hits give low values 1.03 | S. cerevisiae deletion strains, locus YMR078C, strain ctf18, hits give low values 1.01 | S. cerevisiae deletion strains, locus YMR125W, strain sto1, hits give low values 1.05 | S. cerevisiae deletion strains, locus YMR129W, hits give low values 1.04 | S. cerevisiae deletion strains, locus YMR205C, strain PFK2, hits give low values 1.01 | S. cerevisiae deletion strains, locus YMR223W, strain ubp8, hits give low values 1 | S. cerevisiae deletion strains, locus YMR231W, strain pep5, hits give low values 1.04 | S. cerevisiae deletion strains, locus YMR263W, strain SAP30, hits give low values 0.999 | S. cerevisiae deletion strains, locus YMR307W, strain GAS1, hits give low values 1 | S. cerevisiae deletion strains, locus YNL067W, strain RPL9B, hits give low values 1 | S. cerevisiae deletion strains, locus YNL071W, strain lat1, hits give low values 1.03 | S. cerevisiae deletion strains, locus YNL183C, strain NPR1, hits give low values 0.964 | S. cerevisiae deletion strains, locus YNL209W, strain ssb2, hits give low values 1.02 | S. cerevisiae deletion strains, locus YNL233W, strain BNI4, hits give low values 1.01 | S. cerevisiae deletion strains, locus YNL248C, strain rpa49, hits give low values 1.03 | S. cerevisiae deletion strains, locus YNL250W, strain rad50, hits give low values 1.03 | S. cerevisiae deletion strains, locus YNL271C, strain bni1, hits give low values 1 | S. cerevisiae deletion strains, locus YNL298W, strain CLA4, hits give low values 1.01 | S. cerevisiae deletion strains, locus YNL307C, strain MCK1, hits give low values 1.03 | S. cerevisiae deletion strains, locus YNL322C, strain KRE1 (second series), hits give low values 1.04 | S. cerevisiae deletion strains, locus YNL322C, strain KRE1, hits give low values 1 | S. cerevisiae deletion strains, locus YNR049C, strain mso1, hits give low values 1.03 | S. cerevisiae deletion strains, locus YNR052C, strain pop2, hits give low values 1.01 | S. cerevisiae deletion strains, locus YOL006C, strain TOP1, hits give low values 1.06 | S. cerevisiae deletion strains, locus YOL012C, strain htz1 0.808 | S. cerevisiae deletion strains, locus YOL147C, strain pex11, hits give low values 1.02 | S. cerevisiae deletion strains, locus YOR001W, strain rrp6, hits give low values 1.02 | S. cerevisiae deletion strains, locus YOR061W, strain CKA2, hits give low values 1.01 | S. cerevisiae deletion strains, locus YOR069W, strain VPS5, hits give low values 1.01 | S. cerevisiae deletion strains, locus YOR070C, strain gyp1, hits give low values 1.04 | S. cerevisiae deletion strains, locus YOR080W, strain dia2, hits give low values 1.03 | S. cerevisiae deletion strains, locus YOR083W, strain WHI5, hits give low values 0.97 | S. cerevisiae deletion strains, locus YOR106W, strain vam3, hits give low values 1.05 | S. cerevisiae deletion strains, locus YOR136W, strain idh2, hits give low values 1.03 | S. cerevisiae deletion strains, locus YOR144C, strain elg1, hits give low values 1.01 | S. cerevisiae deletion strains, locus YOR184W, strain ser1, hits give low values 1.02 | S. cerevisiae deletion strains, locus YOR231W, strain MKK1, hits give low values 1.03 | S. cerevisiae deletion strains, locus YOR265W, strain rbl2, hits give low values 1.01 | S. cerevisiae deletion strains, locus YOR270C, strain vph1, hits give low values 1.14 | S. cerevisiae deletion strains, locus YOR290C, strain snf2, hits give low values 1.04 | S. cerevisiae deletion strains, locus YOR316C, strain cot1, hits give low values 1.01 | S. cerevisiae deletion strains, locus YPL051W, strain arl3, hits give low values 1.04 | S. cerevisiae deletion strains, locus YPL055C, strain LGE1, hits give low values 1.01 | S. cerevisiae deletion strains, locus YPL078C, strain atp4, hits give low values 1.04 | S. cerevisiae deletion strains, locus YPL106C, strain sse1, hits give low values 1.03 | S. cerevisiae deletion strains, locus YPL240C, strain hsp82, hits give low values 1.04 | S. cerevisiae deletion strains, locus YPL241C, strain CIN2, hits give low values 1 | S. cerevisiae deletion strains, locus YPL256C, strain CLN2, hits give low values 1.01 | S. cerevisiae deletion strains, locus YPR119W, strain clb2, hits give low values 1.02 | S. cerevisiae deletion strains, locus YPR141C, strain kar3, hits give low values 1.01 | S. cerevisiae deletion strains, locus YPR163C, strain tif3, hits give low values 1.01 | S. cerevisiae deletion strains, locus YPR167C, strain met16, hits give low values 1.01 | S. cerevisiae deletion strains, strain wtn01, hits give low values 1.03 | S. cerevisiae strains, strain wild type, hits give low values 0.979
